Reference: PubChem BioAssay (NCATS)
Records with an inconclusive call do not appear. Active and inactive are the calls of the source. Calls follow the shape of the dose curve; as a rule, active = well fitted curve in the direction sought with a large enough effect; inconclusive = small, poorly fitted or top-dose-only effect, or another doubt; inactive = no such curve, though single readings can be large; an effect the other way counts as inactive or inconclusive.

Columns and labels:
[1] = molecular target: Cytochrome P450 2D6 (Homo sapiens) (UniProt P10635); assay: qHTS for inhibitors of CYP2D6 against the NCATS DSHEA and TCM libraries (AID 1919972); also: potency is read from the fitted curve at half-maximal effect
In short: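 Luminescent P450-Glo read-out of CYP2D6 turnover of a luciferin substrate after NADPH-driven reaction of 30-45 min at room temperature. Compounds were first preincubated 15 min with enzyme at titrated concentrations; quinidine was the intraplate control.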

[2] = molecular target: Cytochrome P450 2C9 (Homo sapiens) (UniProt P11712); assay: qHTS for inhibitors of CYP2C9 against the NCATS DSHEA and TCM libraries (AID 1919973); also: potency is read from the fitted curve at half-maximal effect
In short: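 Read-out is luminescence after P450-Glo detection (30 min, RT). Before that: 15 min compound–enzyme preincubation, then 30-45 min reaction with 1x NADPH regeneration solution, substrate concentration isoform-specific.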

[3] = molecular target: Cytochrome P450 1A2 (Homo sapiens) (UniProt P05177); assay: qHTS for inhibitors of CYPIA2 against the NCATS DSHEA and TCM libraries (AID 1919976); also: potency is read from the fitted curve at half-maximal effect
In short: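 CYP1A2 + luciferin substrate, 100 mM KPO4-type buffer; cmpd 15 min RT; 1x NADPH regen, 30-45 min RT dark; detection reagent 30 min RT; luminescence. Minus-enzyme wells as background; furafylline intraplate control.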

[4] = KB-8-5-11 P-gp reporter qHTS against the NCATS DSHEA and TCM libraries (AID 1919977); also: 0% is about no effect
In short: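 Cells were seeded, allowed ~4 h to attach, dosed by pin tool (substance titrations), incubated ~72 h at 37C, then lysed with CellTiter-Glo for 30 min at room temperature before luminescence reading.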

[5] = qHTS Counterscreen for compound interference against the NCATS DSHEA and TCM libraries (AID 1919978); details: firefly luciferase detection reagent interference, luminescence; also: % of control where 0% means no effect
In short: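 Read-out is luminescence after 30 min at RT with luciferin detection reagent. Before that, compounds (19.5 nM to 39.8 uM final) sat 15 min at RT with 1 uM D-luciferin or 100 mM potassium phosphate buffer. PTC124 served as intraplate control.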

[6] = Dual reporter qHTS for agonist of Pregnane X Receptor (hPXR) against the NCATS DSHEA and TCM libraries: Fluorescence readout (AID 1920058); also: 0% is about no effect
In short: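 HepG2 hPXR-Luc, 2000 cells/well, 5 h attach; cpds ~24 h, 37 °C/5% CO2; CellTiter-Fluor 1 h; fluor. Ex/Em 405/540 nm = viability.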

[7] = Dual reporter qHTS for antagonist of Pregnane X Receptor (hPXR) against the NCATS DSHEA and TCM libraries: Fluorescence Readout (AID 1920061); also: 0% is about no effect
In short: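 Antagonist mode: rifampicin 2 uM final co-added with compounds to hPXR-LucHepG2 cells for 24 h at 37C. Viability by CellTiter-Fluor, Ex/Em 405/540 nm, 1 h; reporter by ONE-Glo luminescence.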

[8] = molecular target: ATP-dependent 6-phosphofructokinase (Trypanosoma brucei brucei) (UniProt O15648); assay: qHTS Assay to Find Inhibitors of T. brucei phosphofructokinase: hit validation (AID 492961);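 also: luminescence reports ADP formed as PFK phosphorylates fructose-6-phosphate with ATP; % is scaled to controls: 0 for no effect and ±100 for the full control effect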
In short: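 In this biochemical qHTS validation, titrated compounds were tested against 1.25 nM PFK with 0.1 mM ATP and 0.5 mM F6P. Percent activity came from controls lacking or containing enzyme.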

3D7 = assay: qHTS profiling for inhibitors of Plasmodium falciparum proliferation (AID 504749);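 also: 0% = DMSO vehicle and full inhibition = artemisinin control; nearly all actives have a fitted effect of over 60% in size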; details: P. falciparum in erythrocytes, SYBR Green DNA, 72 h; series mostly up to 28.7 µM
In short: (§1)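 Infected RBCs, 0.3% parasitemia/2.5% Hct final; cpd 72 h, 37 C, 5% CO2; lysis buffer with saponin/triton/SYBR Green I, o/n RT dark; FI 485/535; norm. to artemisinin (0.29 uM) and DMSO.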

AS120 = assay: as above; details: P. falciparum in erythrocytes, SYBR Green DNA, 72 h; series mostly up to 28.7 µM
In short: as §1

ATS189 = assay: as above; details: P. falciparum in erythrocytes, SYBR Green DNA, 72 h; series mostly up to 28.7 µM
In short: as §1

CP185 = assay: as above; details: P. falciparum in erythrocytes, SYBR Green DNA, 72 h; series mostly up to 28.7 µM
In short: as §1

CP247 = assay: as above; details: P. falciparum in erythrocytes, SYBR Green DNA, 72 h; series mostly up to 28.7 µM
In short: as §1

CP286 = assay: as above; details: P. falciparum in erythrocytes, SYBR Green DNA, 72 h; series mostly up to 28.7 µM
In short: as §1

HB3 = assay: as above; details: P. falciparum in erythrocytes, SYBR Green DNA, 72 h; series mostly up to 28.7 µM
In short: as §1

P94_40 = assay: as above; details: P. falciparum in erythrocytes, SYBR Green DNA, 72 h; series mostly up to 28.7 µM
In short: as §1

PC49 = assay: as above; details: P. falciparum in erythrocytes, SYBR Green DNA, 72 h; series mostly up to 28.7 µM
In short: as §1

TAB109 = assay: as above; details: P. falciparum in erythrocytes, SYBR Green DNA, 72 h; series mostly up to 12.8 µM
In short: as §1

TAB113 = assay: as above; details: P. falciparum in erythrocytes, SYBR Green DNA, 72 h; series mostly up to 28.7 µM
In short: as §1

W2 = assay: as above; details: P. falciparum in erythrocytes, SYBR Green DNA, 72 h; series mostly up to 12.8 µM
In short: as §1

Sequence of ATP-dependent 6-phosphofructokinase (Trypanosoma brucei brucei) (O15648 whole entry, looked up): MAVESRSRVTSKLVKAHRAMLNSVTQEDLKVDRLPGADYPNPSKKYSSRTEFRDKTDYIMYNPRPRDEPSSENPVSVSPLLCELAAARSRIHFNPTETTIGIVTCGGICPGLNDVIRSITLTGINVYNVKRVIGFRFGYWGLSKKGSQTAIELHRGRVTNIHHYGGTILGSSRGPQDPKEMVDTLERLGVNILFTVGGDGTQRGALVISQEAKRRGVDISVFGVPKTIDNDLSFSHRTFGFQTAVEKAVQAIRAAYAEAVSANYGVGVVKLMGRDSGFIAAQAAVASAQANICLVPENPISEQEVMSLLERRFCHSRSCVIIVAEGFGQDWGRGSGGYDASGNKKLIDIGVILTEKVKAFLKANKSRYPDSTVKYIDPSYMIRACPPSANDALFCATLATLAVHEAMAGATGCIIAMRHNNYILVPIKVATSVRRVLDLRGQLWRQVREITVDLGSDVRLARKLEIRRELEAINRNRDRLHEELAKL
Sequence of Cytochrome P450 2C9 (Homo sapiens) (P11712 whole entry, looked up, canonical isoform): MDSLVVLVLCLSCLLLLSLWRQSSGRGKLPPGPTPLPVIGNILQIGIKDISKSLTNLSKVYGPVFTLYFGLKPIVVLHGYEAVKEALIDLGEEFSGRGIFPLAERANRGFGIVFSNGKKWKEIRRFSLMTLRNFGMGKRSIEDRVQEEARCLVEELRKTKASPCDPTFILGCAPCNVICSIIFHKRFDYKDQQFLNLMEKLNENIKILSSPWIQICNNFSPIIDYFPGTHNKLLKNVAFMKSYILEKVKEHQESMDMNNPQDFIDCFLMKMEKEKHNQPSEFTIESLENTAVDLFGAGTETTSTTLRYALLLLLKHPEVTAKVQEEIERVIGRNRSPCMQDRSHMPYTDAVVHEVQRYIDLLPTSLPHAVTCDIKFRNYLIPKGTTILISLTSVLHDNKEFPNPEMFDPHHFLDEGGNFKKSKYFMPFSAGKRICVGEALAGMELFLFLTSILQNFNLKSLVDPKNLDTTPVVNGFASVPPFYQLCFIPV
Sequence of Cytochrome P450 2D6 (Homo sapiens) (P10635 whole entry, looked up): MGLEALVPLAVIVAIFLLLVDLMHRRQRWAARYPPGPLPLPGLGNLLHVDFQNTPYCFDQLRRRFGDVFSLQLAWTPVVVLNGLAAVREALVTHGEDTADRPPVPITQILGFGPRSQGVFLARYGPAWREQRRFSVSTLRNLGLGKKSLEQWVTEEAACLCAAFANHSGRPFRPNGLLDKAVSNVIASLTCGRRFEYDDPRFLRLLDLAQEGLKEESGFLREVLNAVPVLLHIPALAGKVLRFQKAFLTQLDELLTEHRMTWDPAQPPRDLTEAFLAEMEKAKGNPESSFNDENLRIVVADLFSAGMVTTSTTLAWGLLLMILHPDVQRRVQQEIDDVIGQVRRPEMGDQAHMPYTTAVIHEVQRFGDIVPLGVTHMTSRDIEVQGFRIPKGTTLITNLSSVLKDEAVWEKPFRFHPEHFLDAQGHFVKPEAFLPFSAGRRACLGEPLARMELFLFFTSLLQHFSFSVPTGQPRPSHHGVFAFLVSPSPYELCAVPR
Sequence of Cytochrome P450 1A2 (Homo sapiens) (P05177 whole entry, looked up): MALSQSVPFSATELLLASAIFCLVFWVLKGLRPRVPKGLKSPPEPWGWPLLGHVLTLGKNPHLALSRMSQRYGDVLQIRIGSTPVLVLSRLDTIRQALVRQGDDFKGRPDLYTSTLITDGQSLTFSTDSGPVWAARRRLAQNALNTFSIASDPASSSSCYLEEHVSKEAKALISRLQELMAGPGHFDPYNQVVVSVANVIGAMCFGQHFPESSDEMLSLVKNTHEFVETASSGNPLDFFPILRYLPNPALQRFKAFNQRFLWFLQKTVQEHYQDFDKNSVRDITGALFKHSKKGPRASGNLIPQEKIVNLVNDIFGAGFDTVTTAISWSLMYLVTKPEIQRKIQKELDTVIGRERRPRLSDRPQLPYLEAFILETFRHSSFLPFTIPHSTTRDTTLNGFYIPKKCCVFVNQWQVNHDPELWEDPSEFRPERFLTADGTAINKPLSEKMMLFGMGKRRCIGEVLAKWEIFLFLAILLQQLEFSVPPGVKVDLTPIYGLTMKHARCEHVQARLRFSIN

COc1cc2c(cc1O)CC1c3c(cc(O)c(OC)c3-2)CCN1C (stereo not given)
active: Potency [1] 11.2 µM | Potency [2] 10 µM | Potency [3] 3.98 µM
inactive: Potency [4] | max response [5] 0.642% | outcome [6] | outcome [7]

C[C@]12CC[C@H](O)CC1=CCC1C2CC[C@]2(C)C(=O)CC[C@@H]12 (stereo not given in full)
inactive: Potency [8] | Potency (3D7) | Potency (AS120) | Potency (ATS189) | Potency (CP185) | Potency (CP247) | Potency (CP286) | Potency (HB3) | Potency (P94_40) | Potency (PC49) | Potency (TAB109) | Potency (TAB113) | Potency (W2)

C=CCc1ccc2c(c1)OCO2
inactive: Potency [1] | Potency [2] | Potency [4] | max response [5] 0.591% | outcome [6] | outcome [7]
active: Potency [3] 15.8 µM

C[N+]1([O-])[C@@H]2CC(OC(=O)[C@@H](CO)c3ccccc3)C[C@@H]1[C@H]1O[C@H]12 (stereo not given in full)
inactive: Potency [8] | Potency (3D7) | Potency (AS120) | Potency (ATS189) | Potency (CP185) | Potency (CP247) | Potency (CP286) | Potency (HB3) | Potency (P94_40) | Potency (PC49) | Potency (TAB109) | Potency (TAB113) | Potency (W2)
